Measurements from PubChem BioAssay (NCATS).
Records with an inconclusive call do not appear. Activity calls are given as the source filed them. Unless noted, calls follow the shape of the full dose curve.

Experiments:
[1] = target: Lysosomal acid glucosylceramidase (Homo sapiens) (UniProt P04062); assay: Glucocerebrosidase-p2 (AID 348; in the data active = potency below about 10 µM; also: potency is read from the fitted curve at half-maximal effect); conditions: purified GBA, blue fluorogenic substrate, 40 min
In short: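 Compounds titrated from 0.6 nM upwards against 0.2 nM enzyme in pH 5.9 citric acid/KH2PO4, taurocholate, tween-20; blue fluorogenic substrate 80 uM, 40 min room temperature, stopped and read Ex 365/Em 440 for AC50.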

[2] = AP1 Signaling Pathway (AID 357; active = well fitted curve in either direction with a large enough effect, not every such curve was filed as active;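 also: ME-180 reporter cells stimulated with EGF at its EC50 level; % is scaled to controls: 0 for no effect and ±100 for the full control effect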)
In short: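 A ratiometric CCF4 readout (405 nm excitation; 460 and 530 nm emission) quantified AP-1-driven beta-lactamase in ME-180 cells after 5 h with compound and EC50 EGF; AC50 values were derived for activators and inhibitors.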

[3] = target: Cytochrome P450 1A2 (Homo sapiens) (UniProt P05177); assay: p450-cyp1a2 (AID 410); also: potency is read from the fitted curve at half-maximal effect;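 as to activity change, negative = inhibition: -100% = full effect of reference inhibitor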
In short: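 Luminescent readout of luciferin formed from Luciferin-ME by human CYP1A2; data normalized against complete inhibition by 57 uM furafylline. Enzyme 20nM, substrate 100uM at Km, 100mM KPO4 buffer, 60 min reaction at room temperature.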

[4] = Stat Signaling Pathway (AID 446; active = well fitted curve in either direction with a large enough effect, not every such curve was filed as active;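 also: ME-180 cervical cancer cells given 40 pM IL-6 alongside compound; SIE-controlled beta-lactamase reporter measured as 460/530 nm FRET emission ratio; % is scaled to controls: 0 for no effect and ±100 for the full control effect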)
In short: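 Reporter line: ME-180 cervical carcinoma, SIE-beta-lactamase. Treatment: compound with 40 pM IL-6, 5 hrs, 37 C, in low-serum OPTI-MEM with 10 mM HEPES pH 7.3. Detection: 460/530 nm fluorescence.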

[5] = target: Glucocorticoid receptor (Homo sapiens) (UniProt P04150); assay: GR-EFC Redistribution (AID 451); conditions: CHO-K1 GR-EFC translocation, beta-gal luminescence, 2 h; also: potency is read from the fitted curve at half-maximal effect
In short: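 CHO-K1 cells expressing nuclear EA and GR-ED fragments of b-gal; compounds titrated up to 46 uM final, 2 h at 37 C. GR nuclear translocation read as complemented b-gal luminescence after 1 h RT detection.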

[6] = target: Mitogen-activated protein kinase 10 (Mus musculus) (UniProt Q61831); assay: JNK3 AlphaScreen Assay (AID 530; active = well fitted curve in either direction with a large enough effect, not every such curve was filed as active;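 also: kinase came from lysate of stimulated human HepG2 cells; signal reports phosphorylation of biotinylated GST-cJun 1-79 at Ser73 with 10 µM ATP; % is scaled to controls: 0 for no effect and ±100 for the full control effect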)
In short: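 Pre-activated (IL-1β/TNFα) JNK3 in HepG2 lysates phosphorylates biotin-GST-cJun(1-79), 10 uM ATP; anti-phospho-cJun(Ser73) AlphaScreen read at room temperature, pH 7.6 Tris buffer. Compounds pre-incubated 15 min as titrations.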

[7] = target: 3',5'-cyclic-AMP phosphodiesterase 4B (Homo sapiens) (UniProt Q07343); assay: qHTS Assay for Inhibitors of PDE-IV (AID 607; active = well fitted activation curve with a large enough effect in the main read-out, with a control signal flat, not every such curve was filed as active; also: % of control where 0% means no effect)
In short: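 Cell-based read-out of cAMP via a modified cyclic nucleotide-gated channel and membrane potential dye (535/590 nm) in HEK293 cells expressing PDE4 endogenously. Compounds tested up to 22.9 uM final; 100 uM RO 20-1724 reference.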

[8] = qHTS Assay for Lipid Storage Modulators (AID 1519); conditions: Drosophila S3 cells, BODIPY lipid droplet/cell ratio, laser cytometry, cells loaded with oleic acid; for activity change, negative = inhibition: at 57.5 µM (top of the series)
In short: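 Cells seeded at 5,000 per well were treated with compounds over a concentration series and loaded with oleic acid (400 uM, as added). Lipid droplet fluorescence (488 nm excitation, 500-530 nm channel) was read by laser-scanning cytometry and normalized to 20 uM Triacsin C.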

[9] = Primary qHTS for small molecule stabilizers of the endoplasmic reticulum resident proteome: Secreted ER Calcium Modulated Protein (SERCaMP) assay (AID 1508630; active = well fitted curve in the direction sought with a large enough effect; an effect the other way counts as inactive or inconclusive; also: % is scaled to controls: 0 for no effect and ±100 for the full control effect)
In short: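 GLuc-SERCaMP-expressing SH-SY5Y cells, pretreated 16 h with compound, are challenged with thapsigargin to empty ER calcium stores; after 4 h, coelenterazine is added directly to the medium and luminescence is imaged.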

[10] = test system: HIV-1 nucleocapsid protein NCp7 (binding to TG oligonucleotide); assay: HIV Nucleocapsid (AID 346; call rule not given here;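 also: potency is read from the fitted curve at half-maximal effect; potency is for inhibitors that block NC binding and lower polarization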); conditions: HIV-1 NC / fluorescein-TGTGTGTG probe, fluorescence polarization
In short: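 Fluorescence polarization readout: labelled TG4xF oligo (10 nM) with 100 nM nucleocapsid protein, high-salt (250mM NaCl) Hepes pH 7.5 buffer containing zinc and fresh reducing agents. Compounds added by pin tool; incubation 1 hr, room temperature.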

[11] = target: Cytochrome P450 3A4 (Homo sapiens) (UniProt P08684); assay: qHTS Assay for Activators of Cytochrome P450 3A4 (AID 885; active = well fitted curve in the direction sought with a large enough effect; an effect the other way counts as inactive or inconclusive; also: nearly all actives have a fitted effect of over 65% in size)
In short: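 Signal was normalized against complete inhibition by 57 uM ketoconazole. The reaction used 20nM CYP3A4 with 25uM Luciferin-PPXE, 10-min compound preincubation and a 60-min NADPH-supported step at RT.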

[12] = measured here: cell count channel max response
[13] = measured here: lipid channel max response

Glucocorticoid receptor (Homo sapiens), sequence (P04150 whole entry, looked up, the tested form may be a part): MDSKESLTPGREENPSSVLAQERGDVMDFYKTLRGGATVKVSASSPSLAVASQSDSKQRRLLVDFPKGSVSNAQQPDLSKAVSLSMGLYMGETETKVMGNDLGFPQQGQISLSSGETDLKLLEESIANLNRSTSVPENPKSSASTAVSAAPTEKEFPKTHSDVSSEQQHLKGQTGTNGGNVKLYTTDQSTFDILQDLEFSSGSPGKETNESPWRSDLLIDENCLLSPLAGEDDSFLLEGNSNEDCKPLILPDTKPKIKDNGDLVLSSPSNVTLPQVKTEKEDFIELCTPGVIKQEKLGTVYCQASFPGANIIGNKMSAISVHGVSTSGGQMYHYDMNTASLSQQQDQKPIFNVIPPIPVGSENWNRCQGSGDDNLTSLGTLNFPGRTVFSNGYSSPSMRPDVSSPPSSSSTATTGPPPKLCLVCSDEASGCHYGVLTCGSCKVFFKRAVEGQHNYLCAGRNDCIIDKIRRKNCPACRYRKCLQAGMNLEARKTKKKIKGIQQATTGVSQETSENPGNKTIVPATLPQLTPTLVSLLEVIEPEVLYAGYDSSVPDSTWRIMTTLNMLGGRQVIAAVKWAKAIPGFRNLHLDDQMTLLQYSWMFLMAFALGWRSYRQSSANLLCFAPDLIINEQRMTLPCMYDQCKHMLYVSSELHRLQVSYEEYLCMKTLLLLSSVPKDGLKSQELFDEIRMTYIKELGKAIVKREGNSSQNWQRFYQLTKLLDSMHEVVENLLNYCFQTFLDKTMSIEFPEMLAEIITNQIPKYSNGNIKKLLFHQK
Lysosomal acid glucosylceramidase (Homo sapiens), sequence (P04062 whole entry, looked up): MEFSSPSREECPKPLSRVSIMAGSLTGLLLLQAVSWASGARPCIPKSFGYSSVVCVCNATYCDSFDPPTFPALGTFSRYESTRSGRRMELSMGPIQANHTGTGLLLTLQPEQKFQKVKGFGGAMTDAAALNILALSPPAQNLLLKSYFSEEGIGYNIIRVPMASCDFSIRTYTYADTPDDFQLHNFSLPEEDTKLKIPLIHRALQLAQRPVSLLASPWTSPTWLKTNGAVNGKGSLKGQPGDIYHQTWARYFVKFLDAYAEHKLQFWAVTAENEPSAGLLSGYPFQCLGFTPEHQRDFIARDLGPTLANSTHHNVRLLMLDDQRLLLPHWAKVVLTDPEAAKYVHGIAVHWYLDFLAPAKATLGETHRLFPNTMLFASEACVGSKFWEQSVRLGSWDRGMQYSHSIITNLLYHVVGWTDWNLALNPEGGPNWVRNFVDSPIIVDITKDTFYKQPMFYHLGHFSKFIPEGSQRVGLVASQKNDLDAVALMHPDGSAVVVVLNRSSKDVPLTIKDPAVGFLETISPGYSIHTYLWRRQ
3',5'-cyclic-AMP phosphodiesterase 4B (Homo sapiens), sequence (Q07343 whole entry, looked up): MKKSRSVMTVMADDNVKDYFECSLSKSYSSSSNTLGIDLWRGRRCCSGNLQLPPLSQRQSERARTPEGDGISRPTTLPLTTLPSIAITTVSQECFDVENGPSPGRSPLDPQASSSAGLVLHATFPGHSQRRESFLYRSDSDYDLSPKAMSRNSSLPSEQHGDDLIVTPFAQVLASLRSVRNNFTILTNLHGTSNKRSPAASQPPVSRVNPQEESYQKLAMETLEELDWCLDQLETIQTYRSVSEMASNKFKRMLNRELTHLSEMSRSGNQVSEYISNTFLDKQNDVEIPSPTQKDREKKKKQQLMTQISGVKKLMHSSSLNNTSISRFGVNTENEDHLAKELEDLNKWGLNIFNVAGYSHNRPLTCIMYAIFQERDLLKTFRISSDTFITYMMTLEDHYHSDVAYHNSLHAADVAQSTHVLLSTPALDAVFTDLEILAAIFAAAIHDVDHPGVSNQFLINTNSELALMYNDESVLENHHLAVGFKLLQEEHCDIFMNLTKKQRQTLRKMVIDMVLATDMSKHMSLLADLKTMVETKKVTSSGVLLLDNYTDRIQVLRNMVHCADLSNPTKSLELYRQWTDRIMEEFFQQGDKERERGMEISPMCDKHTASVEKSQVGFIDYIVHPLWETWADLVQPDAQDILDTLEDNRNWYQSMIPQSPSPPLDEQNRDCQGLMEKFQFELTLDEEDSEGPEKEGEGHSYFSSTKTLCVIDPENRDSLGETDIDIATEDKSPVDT
Cytochrome P450 1A2 (Homo sapiens), sequence (P05177 whole entry, looked up): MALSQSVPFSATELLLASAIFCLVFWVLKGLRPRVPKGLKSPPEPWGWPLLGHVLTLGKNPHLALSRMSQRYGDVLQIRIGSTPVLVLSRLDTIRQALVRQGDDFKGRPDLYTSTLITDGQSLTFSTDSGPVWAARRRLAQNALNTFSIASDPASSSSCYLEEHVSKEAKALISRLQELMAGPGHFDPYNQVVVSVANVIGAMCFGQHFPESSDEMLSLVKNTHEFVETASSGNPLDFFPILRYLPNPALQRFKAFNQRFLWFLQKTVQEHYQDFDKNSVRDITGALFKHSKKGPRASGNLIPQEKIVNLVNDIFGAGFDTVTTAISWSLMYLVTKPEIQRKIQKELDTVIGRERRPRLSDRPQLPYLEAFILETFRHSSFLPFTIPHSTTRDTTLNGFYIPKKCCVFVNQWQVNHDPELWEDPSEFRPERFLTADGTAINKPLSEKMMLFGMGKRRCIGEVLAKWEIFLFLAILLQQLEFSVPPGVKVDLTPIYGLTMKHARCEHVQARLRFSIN
Cytochrome P450 3A4 (Homo sapiens), sequence (P08684 whole entry, looked up): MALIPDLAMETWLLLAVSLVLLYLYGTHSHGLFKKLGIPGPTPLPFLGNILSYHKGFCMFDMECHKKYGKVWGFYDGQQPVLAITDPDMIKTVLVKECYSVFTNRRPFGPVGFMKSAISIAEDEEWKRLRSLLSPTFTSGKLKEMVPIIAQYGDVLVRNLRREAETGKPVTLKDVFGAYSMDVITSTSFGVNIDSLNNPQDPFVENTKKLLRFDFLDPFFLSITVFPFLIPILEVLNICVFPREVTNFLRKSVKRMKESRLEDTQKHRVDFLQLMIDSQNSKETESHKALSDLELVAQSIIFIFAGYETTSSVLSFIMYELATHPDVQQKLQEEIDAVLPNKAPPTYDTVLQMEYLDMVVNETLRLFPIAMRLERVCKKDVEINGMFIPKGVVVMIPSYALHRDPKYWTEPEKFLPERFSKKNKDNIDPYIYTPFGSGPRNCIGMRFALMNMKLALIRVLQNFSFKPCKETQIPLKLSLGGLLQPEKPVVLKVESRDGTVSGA

| Compound | Potency [1] | outcome [2] | Potency [3] | outcome [4] | Potency [5] | outcome [6] | Potency [7] | activity change, negative = inhibition [8] | max response [8, 12] | max response [8, 13] | outcome [9] | Potency [10] | Potency [11] |
| --- | --- | --- | --- | --- | --- | --- | --- | --- | --- | --- | --- | --- | --- |
| Cc1noc(C)c1C(=O)N1CCC2(CCCN(CC(C)C)C2)CC1 | > 11.4 µM (inactive) | inactive | inactive | inactive | > 46 µM (inactive) | inactive | inactive | 1.67% (inactive) | -5.22% | -1.22% | inactive | – | – |
| O=C(c1csnn1)N1CCC2(CC1)CN(Cc1ccncc1)C2 | > 11.4 µM (inactive) | inactive | 10 µM (active) | inactive | > 46 µM (inactive) | inactive | inactive | 4.72% (inactive) | 6.9% | 14.2% | inactive | > 20 µM (inactive) | – |
| CN1CC[C@@]2(CCCN(C(=O)c3csnn3)C2)C1 | > 11.4 µM (inactive) | inactive | inactive | inactive | > 46 µM (inactive) | inactive | inactive | -3.58% (inactive) | -13.7% | -16.8% | inactive | > 20 µM (inactive) | – |
| c1ccc(N2CC[C@@]3(CCCNC3)C2)nc1 | > 11.4 µM (inactive) | inactive | inactive | inactive | > 46 µM (inactive) | inactive | inactive | 2.13% (inactive) | 12.4% | 16.2% | inactive | – | inactive |
| CN1CCCC2(CCN(C(=O)Oc3ccccc3)CC2)C1 | > 11.4 µM (inactive) | inactive | – | inactive | > 46 µM (inactive) | inactive | inactive | -5.13% (inactive) | 1.15% | -1.11% | inactive | – | – |
| CN1CCC2(CC1)CCN(C(=O)Oc1ccccc1)CC2 | > 11.4 µM (inactive) | inactive | inactive | – | > 46 µM (inactive) | inactive | – | 2.73% (inactive) | 2.61% | 7.31% | inactive | > 20 µM (inactive) | – |
| CC(C)CN1CCCC2(CCN(C(=O)c3ccncc3)CC2)C1 | > 11.4 µM (inactive) | inactive | 12.6 µM (active) | inactive | > 46 µM (inactive) | inactive | inactive | 5.13% (inactive) | 11.3% | 20.9% | inactive | – | inactive |
